PubChem BioAssay (NCI)
Compounds without any hit were thinned out: in the full panel of roughly 79,000, 15% have a hit. A number with no mark means an inactive call. Active and inactive are the calls of the source. Rule as the data show it: active = growth inhibition above about 70%; inactive = the rest.

What was measured:
[1] = NCI Yeast Anticancer Drug Screen. Data for the rad50 strain (AID 155);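 also: 0% = growth of vehicle-only cultures of the same strain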; details: S. cerevisiae rad50 strain growth inhibition, active compounds read high
Procedure, shortened: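 Growth of the mutant yeast was measured after compound exposure and referenced to vehicle-treated cultures.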

[2] = NCI Yeast Anticancer Drug Screen. Data for the mec2-1 strain (AID 157); details: S. cerevisiae mec2-1 strain, active compounds read high
Procedure, shortened: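 Yeast mec2-1 mutant treated with compound. Readout: growth inhibition vs vehicle controls.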

[3] = NCI Yeast Anticancer Drug Screen. Data for the sgs1 mgt1 strain (AID 161);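 also: 0% = growth of cultures given vehicle only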; details: S. cerevisiae sgs1 mgt1 strain, active compounds read high
Procedure, shortened: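 Genetically altered yeast, compound exposure, growth inhibition relative to vehicle.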

[4] = NCI Yeast Anticancer Drug Screen. Data for the cln2 rad14 strain (AID 165);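 also: 0% = growth equal to vehicle treated cultures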; details: S. cerevisiae cln2 rad14 strain, active compounds read high
Procedure, shortened: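 cln2 rad14 yeast strain; compound exposure; growth inhibition read vs vehicle controls.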

[5] = NCI Yeast Anticancer Drug Screen. Data for the bub3 strain (AID 167); details: S. cerevisiae bub3 mutant strain, active compounds read high
Procedure, shortened: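 Whole-cell yeast assay. The mutant strain was incubated with compounds, and growth inhibition was determined by comparison with vehicle-treated cells.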

[6] = NCI Yeast Anticancer Drug Screen. Data for the mlh1 rad18 strain (AID 175); details: S. cerevisiae mlh1 rad18 strain growth inhibition, active compounds read high
Procedure, shortened: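 Yeast w/ defined DNA-repair lesions; compound exposure; growth vs vehicle controls → % inhibition.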

[7] = at 5.0 µM (retest, dose inferred, filed as 0.5)
[8] = at 50.0 µM (retest, dose inferred, filed as 5.0)

Compound	growth inhibition [1, 7]	growth inhibition [1, 8]	growth inhibition ([1]; at 50.0 µM)	growth inhibition [2, 7]	growth inhibition [2, 8]	growth inhibition ([2]; at 50.0 µM)	growth inhibition [3, 7]	growth inhibition [3, 8]	growth inhibition ([3]; at 50.0 µM)	growth inhibition [4, 7]	growth inhibition [4, 8]	growth inhibition ([4]; at 50.0 µM)	growth inhibition [5, 7]	growth inhibition [5, 8]	growth inhibition ([5]; at 50.0 µM)	growth inhibition [6, 7]	growth inhibition [6, 8]	growth inhibition ([6]; at 50.0 µM)
CN(C)CCCNc1ccc(O)c2sc3ccccc3c(=O)c12	4%	14%	69.7%	-5%	33%	34.6%	-5%	20%	63.6%	-3%	-11%	15.6%	5%	25%	24.4%	0%	23%	72% (active)
Cc1ccc(SSCCCCCS(=O)O)cc1	1%	24%	49.5%	4%	60%	23.1%	3%	54%	42.9%	-5%	34%	58%	10%	88% (active)	84.4% (active)	6%	49%	77.5% (active)
CC(=O)c1ccc(OCc2ccccc2)cc1	1%	-6%	-2.25%	1%	5%	-15.5%	16%	-6%	-17.9%	-3%	2%	63.9%	2%	3%	9.75%	-3%	-9%	15.2%
OC1(C2c3ccccc3-c3ccccc32)c2ccccc2-c2ccccc21	66%	90% (active)	94.4% (active)	38%	94% (active)	80.7% (active)	45%	94% (active)	94.3% (active)	11%	90% (active)	52.1%	28%	92% (active)	81.1% (active)	84% (active)	93% (active)	94.6% (active)
COC(=O)c1ccc(/C=C/C2=CC(=O)C=CC2=O)cc1	30%	44%	29.6%	27%	41%	36.5%	27%	57%	78.2% (active)	18%	28%	58.9%	37%	57%	75.3% (active)	29%	57%	84.1% (active)
O=C1OC(=O)C2C3CCC(C3=C3CCCCC3)C12 (configuration not stated)	-2%	93% (active)	35%	7%	95% (active)	28.2%	-1%	58%	40%	5%	96% (active)	-8.55%	5%	95% (active)	10.8%	-1%	93% (active)	36.8%
COc1ccccc1/C=C\C(=O)c1ccccc1	2%	89% (active)	98.7% (active)	1%	98% (active)	99.4% (active)	2%	95% (active)	99.2% (active)	-4%	57%	89.8% (active)	5%	98% (active)	98.8% (active)	2%	98% (active)	98.8% (active)
CNC(=S)N/N=C/c1nccc(-c2ccccc2)c1C	4%	93% (active)	23.8%	-2%	96% (active)	48.9%	3%	96% (active)	41.8%	-9%	94% (active)	39.1%	2%	94% (active)	-2.75%	-3%	93% (active)	74.7% (active)
CC(C)(Sc1cc(Cl)c(Cl)c(Cl)c1)C(=O)OCCN1CCOCC1	78% (active)	98% (active)	98.2% (active)	77% (active)	98% (active)	99.6% (active)	87% (active)	98% (active)	99.4% (active)	59%	96% (active)	98.3% (active)	76% (active)	92% (active)	99.2% (active)	67%	98% (active)	97.5% (active)
CN(C=O)c1ccc2c(c1)Cc1ccccc1-2	14%	80% (active)	47.7%	4%	22%	24.8%	27%	82% (active)	44.9%	2%	40%	58.8%	15%	55%	22.2%	13%	74% (active)	82% (active)
CC(=O)c1cc(-c2ccccc2)nc2ccccc12	-5%	38%	89.2% (active)	-29%	84% (active)	94.1% (active)	12%	80% (active)	98.2% (active)	-25%	35%	74.5% (active)	-28%	87% (active)	87% (active)	4%	88% (active)	97.1% (active)
Nc1nc(N)c2c(ccc3c2ccn3Cc2cccc([N+](=O)[O-])c2)n1	39%	60%	19.9%	70% (active)	90% (active)	0.75%	56%	67%	54.4%	38%	53%	57.5%	43%	51%	83.5% (active)	29%	46%	14.6%
O=NN(CCCl)C(=O)Oc1cc(Cl)c(Cl)cc1Cl	71% (active)	98% (active)	87.8% (active)	79% (active)	100% (active)	92.7% (active)	84% (active)	100% (active)	92.7% (active)	37%	99% (active)	90.5% (active)	48%	100% (active)	92% (active)	96% (active)	99% (active)	91% (active)
Cc1ccc(C)c(N2C(=O)C(=O)C(c3nc4ccccc4o3)/C(=N\NC(=O)c3ccccc3O)C2=O)c1 (configuration not stated)	6%	21%	62.3%	1%	29%	55.2%	7%	21%	63%	8%	33%	53.6%	6%	29%	27.4%	5%	7%	71.9% (active)
CC[n+]1c(/C=C/c2cc(C(=O)OC)n3c2sc2ccccc23)sc2ccccc21	43%	99% (active)	99% (active)	38%	99% (active)	99.2% (active)	3%	99% (active)	99.2% (active)	25%	99% (active)	98.4% (active)	49%	99% (active)	98.6% (active)	61%	99% (active)	98.8% (active)
C=C1C(=O)OC2C/C(C)=C/CC/C(C)=C/CCC3(COC(C)=O)OC3CC12 (configuration not stated)	4%	98% (active)	92.7% (active)	14%	98% (active)	94.2% (active)	10%	97% (active)	94.2% (active)	1%	95% (active)	92.5% (active)	11%	97% (active)	93.2% (active)	37%	98% (active)	92.8% (active)
O=C1OCc2cccc3cccc1c23	7%	84% (active)	88.5% (active)	9%	43%	38.6%	4%	29%	70.3% (active)	8%	38%	36.5%	11%	69%	27.8%	5%	36%	62%
O=C(/C=C/c1cccc(Cl)c1)c1ccccc1	16%	98% (active)	95.7% (active)	-9%	99% (active)	95.5% (active)	7%	99% (active)	98% (active)	5%	52%	12.9%	-30%	98% (active)	95.2% (active)	10%	96% (active)	99.4% (active)
c1ccc2c(c1)Nc1cc3ccccc3cc1N2	41%	91% (active)	74% (active)	30%	61%	43.1%	11%	47%	36.3%	-9%	41%	22.9%	39%	80% (active)	43.1%	37%	75% (active)	61.6%
